# Measurements reported in PubChem BioAssay AID686922 (National Center for Advancing Translational Sciences (NCATS), 2013).
# Inconclusive results are not listed. Activity calls are given as the source filed them. Calls come from the whole dose curve; as a rule, active = well fitted inhibition curve with a large enough effect; inconclusive = small, poorly fitted or top-dose-only effect; inactive = no such curve, though single readings can be large or run the other way.
# Assay: qHTS screen for inhibitors of ELG1-dependent DNA repair in human embryonic kidney (HEK293T) cells expressing luciferase-tagged ELG1: MMS Viability Assay for probe SAR
# Details: HEK293T ELG1-luc + MMS viability, CellTiter-Glo, 16 h; series mostly up to 46.1 µM; activity change, negative = lower viability: at the top concentration
# From the text: Cancer cells divide rapidly compared to normal cells in the body. During cell division, cancer cells need to duplicate their genome by DNA replication. The failure of genome duplication leads to cancer cells' death. Therefore, inhibitors of DNA replication could specifically kill cancer cells. Based on this concept, many chemotherapeutic agents were developed and have been used to treat cancer patients. However, there are a limited number of agents available in the clinical setting, and some of those that do exist have low efficacy and severe side effects. Therefore, if we can find the compounds that effectively block DNA replication either by directly damaging DNA or by inhibiting other cellular mechanisms, the options for cancer treatment will be broadened. With this in mind, we developed a quantitative high-throughput ELG1-luciferase reporter gene assay. Small molecules that specifically block ELG1 function in response to DNA damage can be identified by monitoring the suppression of luciferase activity. Since ELG1 defines a pathway for repairing DNA damage, agents blocking ELG1 function can be used to sensitize cancer cells to chemotherapeutic agents whose mechanism of action involves the induction of DNA damage. Cytotoxicity of the active compounds in the ELG1 qHTS assay with MMS stimulation (AID 493125) was assessed using the CellTiter-Glo Luminescent Cell Viability Assay kit (Promega, USA). CellTiter-Glo measures the intracellular ATP present in metabolically active cells using Ultra-Glo as the luciferase to detect ATP levels. In brief, the luciferase in the buffer catalyzes the oxidation of luciferin to oxyluciferin and light which is dependent on ATP. […] DMSO and wells with media alone were used as positive and negative controls, respectively. Inactivity to this assay is the desirable outcome. NIH Molecular Libraries Probe Production Network [MLPCN] NIH Chemical Genomics Center [NCGC] MLPCN Grant: R03 MH092164 Assay Provider: Kyungjae Myung, NHGRI, NIH
# ELG1-luc HEK293T cells will be seeded in 1536-well plates at a density of 2,000 cells/well. Approximately 5 hours after plating, compounds will be added to the plate by pin tool transfer and MMS will be added by FRD dispenser (final concentration of MMS = 10 µM). 16 hours following the addition of the compounds, cell viability will be measured using CellTiter Glo.
SMILES,"activity change, negative = lower viability",Potency
Fc1cc(Nc2nc(-c3ccncc3)nc3ccccc23)ccc1-c1cccnc1,1.55% (inactive),
Fc1ccc(-c2ccc(Nc3nc(-c4ccncc4)nc4ccccc34)cc2F)c(Cl)c1,,18.7 µM (active)
Fc1ccc(Nc2nc(-c3ccnc(C(F)(F)F)c3)nc3ccccc23)cc1F,,20.9 µM (active)
Fc1cc(Nc2nc(-c3ccncc3)nc3ccccc23)ccc1-c1cccc(OC(F)F)c1,-22.4% (inactive),
COc1cc(Nc2nc(-c3ccncc3)nc3ccccc23)ccc1NS(C)(=O)=O,-4.62% (inactive),
Fc1cc(Nc2nc(-c3ccncc3)nc3ccccc23)ccc1-c1ccnc(C(F)(F)F)c1,-11.2% (inactive),
Fc1cc(Nc2nc(-c3ccncc3)nc3ccccc23)ccc1-c1ccncc1,2.69% (inactive),
COC(=O)c1ccc(Nc2nc(-c3ccncc3)nc3ccccc23)cc1OC,3.72% (inactive),
